The first assay addresses POU1 (OCT1 POU domain);BOB1 (OBF1, OCA-B) (human;human, UniProt P14859;Q16633 260-458;1-256, |). Kind of assay: EMSA-SELEX-seq; with BOB1 (ternary complex band); 20 mM Tris-HCl pH 7.6, 140 mM NaCl, 10% glycerol, 0.5 mM EDTA, 0.05% Triton X-100, 0.1 mg/mL BSA, 0.1 mg/mL poly(dI-dC), 5 mM DTT, room temperature, 20 min; high values mean tight binding. Particulars: protein: recombinant;recombinant; copies: 1;1; dsDNA, one strand shown. The method, boiled down: (§1)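 A double-stranded random 35-nt library (300 ng, PCR-amplified) was incubated with 30 ng tagged POU-domain protein, with or without 28 ng coactivator protein, in 20 μL Tris–HCl pH 7.6 binding buffer for 20 min at RT. The proteins had been expressed in E. coli BL21, purified under denaturing conditions and renatured. Complex bands from native 6% PAGE were eluted and PCR-amplified over four rounds, then sequenced on Illumina. For binding preference, the percentage of sequenced 8-mers matching a motif pattern was calculated.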
With ATCCCAAG, the binding signal is 0.0246 % of ANNNNAAN 8-mers.

Consider AGCTCAAT, for which the binding signal is 0.0261 % of ANNNNAAN 8-mers.

For the sequence AACATAAA, the binding signal is 0.0527 % of ANNNNAAN 8-mers.

On to AGCAGAAT, for which the binding signal was 0.0511 % of ANNNNAAN 8-mers.

For the sequence ATTTTAAA, the binding signal was 0.126 % of ANNNNAAN 8-mers.

As to ACAGCAAG, the binding signal is 0.0164 % of ANNNNAAN 8-mers.

Take AGGCAAAG: the binding signal is 0.258 % of ANNNNAAN 8-mers.

As for ATCACAAA, the binding signal was 0.0539 % of ANNNNAAN 8-mers.

Take AGGCCAAT: the binding signal is 0.0316 % of ANNNNAAN 8-mers.

As to AGGTCAAT, the binding signal was 0.0437 % of ANNNNAAN 8-mers.

For AGCTGAAG, the binding signal is 0.025 % of ANNNNAAN 8-mers.

Take AGATGAAT: the binding signal is 0.0765 % of ANNNNAAN 8-mers.

Regarding AGGAAAAT, the binding signal is 0.507 % of ANNNNAAN 8-mers.

Regarding ACTGTAAT, the binding signal was 0.0464 % of ANNNNAAN 8-mers.

Consider ATTTGAAG, for which the binding signal is 0.0909 % of ANNNNAAN 8-mers.

Regarding ATTTTAAT, the binding signal was 0.258 % of ANNNNAAN 8-mers.

Regarding AATAAAAC, the binding signal was 0.0757 % of ANNNNAAN 8-mers.

Take AAACGAAC: the binding signal was 0.0437 % of ANNNNAAN 8-mers.

For the sequence ATTATAAC, the binding signal is 0.0581 % of ANNNNAAN 8-mers.

As for AGGTAAAT, the binding signal is 0.55 % of ANNNNAAN 8-mers.

In the case of ATAGAAAC, the binding signal is 0.0339 % of ANNNNAAN 8-mers.

For AGGGAAAG, the binding signal was 0.222 % of ANNNNAAN 8-mers.

With AGCTAAAC, the binding signal is 0.0265 % of ANNNNAAN 8-mers.

As for ACCACAAT, the binding signal is 0.0199 % of ANNNNAAN 8-mers.

Consider ATCCAAAA, for which the binding signal was 0.0722 % of ANNNNAAN 8-mers.

For ACGACAAT, the binding signal was 0.025 % of ANNNNAAN 8-mers.

ATGTAAAT: the binding signal was 2.3 % of ANNNNAAN 8-mers.

As for ATTTCAAA, the binding signal is 0.103 % of ANNNNAAN 8-mers.

ATCACAAT: the binding signal is 0.039 % of ANNNNAAN 8-mers.

Consider AGTTGAAC, for which the binding signal is 0.0258 % of ANNNNAAN 8-mers.

On to AGAAGAAT, for which the binding signal is 0.0597 % of ANNNNAAN 8-mers.

For the sequence ACGATAAA, the binding signal is 0.0324 % of ANNNNAAN 8-mers.

Take AAAAAAAT: the binding signal is 0.152 % of ANNNNAAN 8-mers.

Consider ATCTTAAC, for which the binding signal was 0.0402 % of ANNNNAAN 8-mers.

Take AGTAAAAG: the binding signal was 0.0913 % of ANNNNAAN 8-mers.

Regarding ATAATAAG, the binding signal is 0.094 % of ANNNNAAN 8-mers.

Turning to ACCTAAAT, the binding signal was 0.0386 % of ANNNNAAN 8-mers.

Take ATCCGAAA: the binding signal is 0.0308 % of ANNNNAAN 8-mers.

Turning to AGTTTAAA, the binding signal was 0.0808 % of ANNNNAAN 8-mers.

For the sequence ATCTCAAA, the binding signal was 0.0574 % of ANNNNAAN 8-mers.

The target of a further assay is T1, POU2 (OCT2 POU domain);BOB1 (OBF1, OCA-B) (human;human, UniProt P09086;Q16633 175-386;1-256, |).
T1 sequence 1: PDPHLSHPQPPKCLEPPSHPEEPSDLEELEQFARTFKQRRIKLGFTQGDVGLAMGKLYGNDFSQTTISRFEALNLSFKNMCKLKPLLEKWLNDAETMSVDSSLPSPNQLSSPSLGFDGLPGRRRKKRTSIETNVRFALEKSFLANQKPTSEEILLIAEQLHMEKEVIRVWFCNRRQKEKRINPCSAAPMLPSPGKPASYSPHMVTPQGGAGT
T1 sequence 2: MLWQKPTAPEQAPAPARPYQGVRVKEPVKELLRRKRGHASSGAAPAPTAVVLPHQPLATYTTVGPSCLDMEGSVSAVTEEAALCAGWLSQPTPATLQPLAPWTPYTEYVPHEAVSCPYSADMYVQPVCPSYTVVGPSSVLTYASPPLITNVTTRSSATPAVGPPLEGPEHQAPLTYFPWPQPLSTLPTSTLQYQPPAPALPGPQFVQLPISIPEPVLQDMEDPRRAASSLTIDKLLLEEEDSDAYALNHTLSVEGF
Described as above. Particulars: protein: recombinant;recombinant; copies: 1;1; dsDNA, one strand shown. The method, boiled down:
as §1
For the sequence ATCCCAAG, the binding signal is 0.0198 % of ANNNNAAN 8-mers.

Regarding AGCTCAAT, the binding signal is 0.0223 % of ANNNNAAN 8-mers.

As to AACATAAA, the binding signal is 0.0627 % of ANNNNAAN 8-mers.

As to AGCAGAAT, the binding signal was 0.0561 % of ANNNNAAN 8-mers.

Turning to ATTTTAAA, the binding signal was 0.103 % of ANNNNAAN 8-mers.

Consider ACAGCAAG, for which the binding signal is 0.014 % of ANNNNAAN 8-mers.

As to AGGCAAAG, the binding signal is 0.13 % of ANNNNAAN 8-mers.

Consider ATCACAAA, for which the binding signal was 0.0438 % of ANNNNAAN 8-mers.

As to AGGCCAAT, the binding signal is 0.0413 % of ANNNNAAN 8-mers.

On to AGGTCAAT, for which the binding signal is 0.0636 % of ANNNNAAN 8-mers.

Consider AGCTGAAG, for which the binding signal was 0.0223 % of ANNNNAAN 8-mers.

For the sequence AGATGAAT, the binding signal was 0.09 % of ANNNNAAN 8-mers.

As to AGGAAAAT, the binding signal was 0.347 % of ANNNNAAN 8-mers.

ACTGTAAT: the binding signal was 0.0504 % of ANNNNAAN 8-mers.

As to ATTTGAAG, the binding signal was 0.0545 % of ANNNNAAN 8-mers.

Turning to ATTTTAAT, the binding signal was 0.221 % of ANNNNAAN 8-mers.

Turning to AATAAAAC, the binding signal was 0.0726 % of ANNNNAAN 8-mers.

Consider AAACGAAC, for which the binding signal was 0.0355 % of ANNNNAAN 8-mers.

Take ATTATAAC: the binding signal was 0.057 % of ANNNNAAN 8-mers.

Consider AGGTAAAT, for which the binding signal is 0.391 % of ANNNNAAN 8-mers.

In the case of ATAGAAAC, the binding signal is 0.0355 % of ANNNNAAN 8-mers.

Regarding AGGGAAAG, the binding signal was 0.142 % of ANNNNAAN 8-mers.

Turning to AGCTAAAC, the binding signal was 0.0256 % of ANNNNAAN 8-mers.

For the sequence ACCACAAT, the binding signal was 0.0215 % of ANNNNAAN 8-mers.

On to ATCCAAAA, for which the binding signal is 0.0446 % of ANNNNAAN 8-mers.

As for ACGACAAT, the binding signal was 0.0297 % of ANNNNAAN 8-mers.

In the case of ATGTAAAT, the binding signal is 3.57 % of ANNNNAAN 8-mers.

Regarding ATTTCAAA, the binding signal is 0.0751 % of ANNNNAAN 8-mers.

For ATCACAAT, the binding signal is 0.0487 % of ANNNNAAN 8-mers.

Consider AGTTGAAC, for which the binding signal was 0.0338 % of ANNNNAAN 8-mers.

For AGAAGAAT, the binding signal was 0.0603 % of ANNNNAAN 8-mers.

On to ACGATAAA, for which the binding signal is 0.0487 % of ANNNNAAN 8-mers.

With AAAAAAAT, the binding signal was 0.12 % of ANNNNAAN 8-mers.

For ATCTTAAC, the binding signal is 0.0512 % of ANNNNAAN 8-mers.

Consider AGTAAAAG, for which the binding signal is 0.0578 % of ANNNNAAN 8-mers.

Consider ATAATAAG, for which the binding signal is 0.126 % of ANNNNAAN 8-mers.

ACCTAAAT: the binding signal was 0.0421 % of ANNNNAAN 8-mers.

As for ATCCGAAA, the binding signal was 0.0338 % of ANNNNAAN 8-mers.

Take AGTTTAAA: the binding signal is 0.0751 % of ANNNNAAN 8-mers.

ATCTCAAA: the binding signal is 0.038 % of ANNNNAAN 8-mers.

The values are drawn from publication PMC10812921, “Transcriptional Coactivator BOB1 (OBF1, OCA-B) Modulates the Specificity of DNA Recognition by the POU-Domain Factors OCT1 and OCT2 in a Monomeric Configuration”.
